Results on 10 compounds are retold here after PMC5540273 (PLoS ONE, 2017).

Test systems include RIOK1; RIOK2; RIOK3; RIPK1; RIPK2; RIPK4; RIPK5; ROCK1; ROCK2; ROS1.
What all share (details): concentration: 1 μM, replicates: in singlicate; n = 1
The subject of assay [1] is RPS6KA4(Kin.Dom.1-N-terminal).
Assay [2] concerns RPS6KA4(Kin.Dom.2-C-terminal).
The subject of assay [3] is RPS6KA5(Kin.Dom.1-N-terminal).
Assay [4] has as its system RPS6KA5(Kin.Dom.2-C-terminal).
Assay [5] has as its system T1, RSK1(Kin.Dom.1-N-terminal).
T1 construct: gene RPS6KA1

Assay [6] has as its system T2, RSK1(Kin.Dom.2-C-terminal).
T2 construct: gene RPS6KA1

Assay [7] concerns T3, RSK2(Kin.Dom.1-N-terminal).
T3 construct: gene RPS6KA3

Assay [8] relates to T4, RSK2(Kin.Dom.2-C-terminal).
T4 construct: gene RPS6KA3

The subject of assay [9] is T5, RSK3(Kin.Dom.1-N-terminal).
T5 construct: gene RPS6KA2

The subject of assay [10] is T6, RSK3(Kin.Dom.2-C-terminal).
T6 construct: gene RPS6KA2
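Further: KINOMEscan kinase panel screen.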

With `CCOc1nccc(-c2c(-c3ccc(F)cc3)ncn2C2CCNCC2)n1` [SB-249175], the “%Inh” value with RIOK1 came out at 44%; in the assay with RIOK2, 24%; with RIOK3 it was 42%; with RIPK1, 23%; in the assay on RIPK2, 31%; with RIPK4, 53%. The “%Inh” value stood at 8% with RIPK5; 53% in the assay with ROCK1; 19% in the assay with ROCK2; 11% in the assay with ROS1; 8% in [1]; 32% in assay [2]. The “%Inh” value was found to be 100% in assay [3]; 0% in assay [4]; 16% in assay [5]; 20% in assay [6]; 52% in [7]; 39% in assay [8]. In addition, the “%Inh” value in [9] was 17%; in assay [10], 20%.
Take `Cl.Cl.NCC(NC(=O)c1cc(-c2cccnc2)c(-c2ccnc3[nH]ccc23)s1)c1ccccc1` (centres unmarked) [GSK1323434]: the “%Inh” value turned out to be 60% with RIOK1; 54% with RIOK2; 57% in the assay on RIOK3; 10% in the assay on RIPK1; 26% with RIPK2; 16% with RIPK4. Besides, the “%Inh” value is recorded as 0% with RIPK5; 99.7% in the assay on ROCK1; 99.4% with ROCK2; 20% in the assay with ROS1; 58% in assay [1]; 0% in [2]. The “%Inh” value in assay [3] amounted to 18%; in [4], 57%; in [5] it was 61%; in assay [6] it was 53%; in assay [7], 29%; in assay [8], 40%. Besides, the “%Inh” value in [9] and in [10] was 0% each time.
Regarding `CC(C)NCC(Cc1ccccc1)NC(=O)c1cc(Br)c(-c2ccnc3[nH]ccc23)s1.Cl.Cl` (centres unmarked) [GSK1383281], the “%Inh” value in the assay with RIOK1 was 72%; in the assay on RIOK2, 84%; in the assay on RIOK3, 60%; in the assay with RIPK1, 0%; with RIPK2 it was 0%; with RIPK4 it was 15%. Also, the “%Inh” value in the assay with RIPK5 is recorded as 9%; in the assay with ROCK1 it was 99.6%; in the assay on ROCK2, 99.6%; with ROS1 it was 46%; in [1] it was 76%; in assay [2], 0%. Also, the “%Inh” value in assay [3] was 48%; in assay [4] it was 22%; in [5], 50%; in [6] it was 0%; in assay [7], 25%; in [8], 0%. Also, the figures for the “%Inh” value in assay [9] and in [10] were 16% and 6%, respectively.
With `O=C(Nc1n[nH]c2nc(-c3cccc(O)c3)ccc12)C1CC1` [SB-711805], the “%Inh” value in the assay on RIOK1 came to 53%; in the assay on RIOK2, 11%; in the assay with RIOK3, 59%; in the assay with RIPK1, 14%; in the assay on RIPK2 it was 5%; in the assay on RIPK4, 37%. Moreover, the “%Inh” value is recorded as 7% with RIPK5; 2% in the assay with ROCK1; 0% in the assay with ROCK2; 0% in the assay with ROS1; 0% in assay [1]; 51% in [2]. The “%Inh” value is 0% in assay [3]; 0% in assay [4]; 0% in assay [5]; 0% in assay [6]; 30% in assay [7]; 0% in assay [8]. Moreover, the “%Inh” value in assay [9] and in [10] was 0% in each case.
For `O=C(Nc1c(F)cccc1F)c1cc(C(=O)c2ccccc2F)c[nH]1` [GSK1326180], the “%Inh” value is 11% in the assay on RIOK1; 4% with RIOK2; 6% in the assay with RIOK3; 0% with RIPK1; 0% with RIPK2; 0% with RIPK4. The “%Inh” value in the assay with RIPK5 was found to be 0%; with ROCK1, 0%; in the assay on ROCK2, 9%; in the assay on ROS1, 0%; in assay [1], 8%; in assay [2] it was 0%. Moreover, the “%Inh” value in [3] is 4%; in [4], 0%; in [5], 5%; in assay [6] it was 0%; in assay [7] it was 1%; in [8], 24%. In addition, the “%Inh” value in [9] is listed as 0%; in assay [10], 10%.
As for `O=C(Nc1n[nH]c2cc(-c3cccs3)ccc12)C1CC1` [SB-731284], the “%Inh” value worked out at 85% in the assay with RIOK1; 18% in the assay on RIOK2; 82% in the assay on RIOK3; 59% in the assay with RIPK1; 4% with RIPK2; 10% in the assay with RIPK4. The “%Inh” value in the assay with RIPK5 amounted to 48%; in the assay on ROCK1 it was 31%; in the assay with ROCK2, 32%; with ROS1, 0%; in [1], 0%; in assay [2] it was 11%. For the same compound, the “%Inh” value in assay [3] was found to be 0%; in [4] it was 0%; in assay [5], 8%; in assay [6], 0%; in [7], 41%; in assay [8] it was 0%. In addition, the “%Inh” value in assay [9] and in [10] was 0% each time.
Take `CC(C)c1nc(-c2cccc(NS(=O)(=O)c3c(F)cccc3F)c2)c(-c2ccnc(Nc3ccc(N4CCOCC4)nc3)n2)s1.Cl` [GSK1723980]: the “%Inh” value in the assay with RIOK1 stood at 25%; with RIOK2 it was 0%; with RIOK3 it was 2%; in the assay with RIPK1, 0%; in the assay on RIPK2, 97.7%; with RIPK4, 2%. In addition, the “%Inh” value with RIPK5 turned out to be 81%; with ROCK1, 6%; in the assay on ROCK2 it was 0%; with ROS1, 0%; in [1] it was 0%; in [2], 0%. The “%Inh” value in assay [3] is 0%; in [4], 0%; in [5], 83%; in [6] it was 1%; in assay [7] it was 15%; in [8], 0%. In addition, the “%Inh” value is 27% in [9] and 0% in assay [10].
`CCn1c(-c2nonc2N)nc2c(-c3ccccc3)ncc(OCCCN)c21.O=C(O)C(F)(F)F.O=C(O)C(F)(F)F` [GSK260205]: the “%Inh” value in the assay on RIOK1 is on record as 7%; with RIOK2, 15%; with RIOK3, 0%; in the assay on RIPK1 it was 0%; with RIPK2 it was 30%; with RIPK4 it was 10%. For the same compound, the “%Inh” value came out at 0% in the assay on RIPK5; 91.7% in the assay with ROCK1; 98.4% with ROCK2; 0% in the assay with ROS1; 0% in assay [1]; 0% in assay [2]. Besides, the “%Inh” value in [3] is reported as 31%; in assay [4], 8%; in assay [5], 19%; in assay [6], 50%; in [7] it was 80%; in [8], 0%. For the same compound, the “%Inh” value in [9] stood at 99.7%; in assay [10] it was 1%.
Regarding `NCCC(NC(=O)c1cc(Br)c(-c2ccnc3[nH]ccc23)s1)c1ccccc1.O=C(O)C(F)(F)F.O=C(O)C(F)(F)F` (centres unmarked) [GSK1307810], the “%Inh” value in the assay with RIOK1 is recorded as 100%; with RIOK2, 97.9%; with RIOK3, 100%; in the assay with RIPK1, 81%; in the assay with RIPK2 it was 4%; in the assay on RIPK4 it was 0%. Further, the “%Inh” value was found to be 1% in the assay on RIPK5; 100% in the assay with ROCK1; 99.8% with ROCK2; 29% with ROS1; 44% in assay [1]; 39% in assay [2]. The “%Inh” value was 46% in assay [3]; 46% in [4]; 37% in assay [5]; 31% in [6]; 44% in [7]; 0% in assay [8]. Besides, the “%Inh” value in assay [9] is reported as 13%; in [10], 0%.
`CCNc1nccc(-c2c(-c3ccc(F)cc3)ncn2C2CCN(C)CC2)n1`: the “%Inh” value with RIOK1 was 10%; in the assay with RIOK2, 0%; in the assay on RIOK3, 29%; in the assay on RIPK1, 8%; with RIPK2, 36%; in the assay with RIPK4, 0%. Besides, the “%Inh” value (with RIPK5; with ROCK1; in the assay on ROCK2; in the assay with ROS1; in [1]; in [2]) was 0% each time. In addition, the “%Inh” value stood at 0% in assay [3]; 8% in assay [4]; 5% in assay [5]; 50% in [6]; 9% in assay [7]; 15% in assay [8]. The entries for the “%Inh” value in assay [9] and in [10] were 6% and 10%, respectively.
